Kir21 block = Kir2.1 (mouse) channel inhibition; P35561; HEK293-Kir2.1, FluxOR thallium flux fluorescence; stronger effect = lower value; B-score at 10 µM; hit rate 0.85% among 310,000;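 active = fluorescence ratio B-score at or below minus 3 SD of library scores, with starting-brightness B-score within 2 SD, cut at about -4.2 in these data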;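 note: channel flux triggered by added potassium and thallium sulfate stimulus; B-score of peak minus minimum fluorescence over baseline after thallium stimulus; more negative B-score means stronger Kir2.1 block with less thallium influx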
Target sequence (P35561 whole entry, looked up): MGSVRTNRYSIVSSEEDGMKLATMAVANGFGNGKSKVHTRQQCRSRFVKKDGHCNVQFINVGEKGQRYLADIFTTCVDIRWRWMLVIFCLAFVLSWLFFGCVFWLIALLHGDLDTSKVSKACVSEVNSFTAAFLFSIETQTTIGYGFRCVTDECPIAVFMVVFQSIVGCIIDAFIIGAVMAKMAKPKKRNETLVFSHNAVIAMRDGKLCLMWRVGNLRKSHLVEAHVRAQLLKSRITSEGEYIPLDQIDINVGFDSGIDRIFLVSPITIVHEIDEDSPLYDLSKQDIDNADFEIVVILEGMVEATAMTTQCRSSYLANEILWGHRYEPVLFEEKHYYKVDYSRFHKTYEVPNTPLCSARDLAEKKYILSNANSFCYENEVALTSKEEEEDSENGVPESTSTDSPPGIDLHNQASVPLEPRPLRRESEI
CHT inh = inhibits the human high affinity choline transporter. Q9GZV3. CHT-expressing cells, membrane potential dye, choline response; stronger effect = lower value. B-score at 10 µM. hit rate 0.86% among 310,000;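 active = B-score over 3 SD under the library average, and starting fluorescence ratio not unusually high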;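 note: choline stimulus applied at its EC90 after an EC20 pre-addition; B-score computed on integrated fluorescence ratio after choline addition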
GPR7 antagonist = blocks human GPR7 receptor signaling; P48145; AID 1861; hit rate 1.1% among 290,000; GPR7-expressing cells, fluorescence antagonist assay; inhibition, % at 4.4 µM; in the data active = inhibition above about 16%, passing the limit was not always enough;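 note: cells stimulated with the agonist NPW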
CHT allo act = allosteric activators of human choline transporter CHT. Q9GZV3. CHT-expressing cells, membrane potential dye, choline EC20; stronger effect = higher value; LV-AA mutant CHT in HEK293 cells. B-score at 10 µM. hit rate 0.49% among 310,000. AID 488977;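 active = initial fluorescence not abnormally high and integrated response B-score, plate-corrected, over 3 SD above library mean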
ANO1 block = blocks the mouse calcium-activated chloride channel TMEM16A | normalized B-score (activity score, 25-100; higher = stronger inhibition) at 10 µM | Q8BHY3 | HEK293 TMEM16A/YFP iodide influx fluorescence, ionomycin | AID 588511 | hit rate 1.2% among 310,000;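 active = ratio plate-corrected score three or more library SD toward inhibition, starting fluorescence score within five deviations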;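 note: score derived from kinetic fluorescence span divided by baseline fluorescence per well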
ANO1 activ = activates or potentiates the mouse TMEM16A chloride channel | AID 623877 | hit rate 0.3% among 340,000 | B-score at 10 µM | HEK293 TMEM16A/YFP-H148Q/I152L, iodide quench fluorescence; stronger effect = lower value;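 active = fluorescence-ratio B-score plate-corrected deviation score at least 3 library SD below zero, with starting fluorescence score within 5 deviations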;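 note: channel opened by trigger with iodide after compound preincubation; score built on the fluorescence ratio of max minus min over baseline; more negative score means more quench and so TMEM16A activation or potentiation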
Hits are given with their value; i = inactive; nt = not tested or not shown. Only some compounds are listed: those with a hit (about 3.7% of all), similar ones and a draw of the others.

SMILES	Kir21 block	CHT inh	GPR7 antagonist	CHT allo act	ANO1 block	ANO1 activ
CC(C)c1ccc(NC(=O)N2CCc3ccccc3C2)cc1	i	i	41	i	i	i
Cc1ccc(/C=C/S(=O)(=O)NCCC(=O)NCc2ccc(F)cc2)cc1	nt	nt	nt	nt	nt	-42
CCC(Cc1ccccc1)NC(=O)CCc1ccccc1 (stereo not drawn)	-5.1	i	i	i	i	i
CCOC(=O)c1c(NC(=O)CSc2nnc3c(Cl)cc(Cl)cn23)sc2c1CCC2	-4.33	i	i	i	i	i
CCN1Cc2c(/C=C/c3ccccc3)nc3ccc(OC)cc3c2N(c2cccc(Cl)c2)C1	-13	i	i	i	i	i
CC(=O)OC1(C(C)=O)CCC2C3CC(Cl)C4=CC(=O)CCC4(C)C3CCC21C (stereo not drawn)	nt	nt	nt	nt	nt	i
COc1cc(C(CCN2CCCC(C)C2)c2c(OC)cc(OC)c3c2OC(=O)CC3c2ccc(N(C)C)cc2)cc(OC)c1OC (stereo not drawn)	i	-5.1	nt	i	i	i
COC(=O)c1ccc(CN2CCc3ccc(NC(=O)c4ccncc4)cc3C2)cc1	i	i	i	i	100	i
O=C(CCCn1nnnc1CN1CCOCC1)N1CCN(c2ccccc2F)CC1	i	i	i	i	i	i
Cc1cc(C)cc(NC(=S)NCC2CCN(C(C)c3ccccc3)C2)c1 (stereo not drawn)	-4.9	i	i	i	i	i
O=C(COc1ccccc1[N+](=O)[O-])Nc1cc(Cl)ccc1C(=O)O	i	i	i	i	i	i
COc1ccc(N=Cc2[nH]c3ccccc3c2O)cc1	i	i	i	i	i	-7.6
O=C(NC(Nc1nc2ccc([N+](=O)[O-])cc2s1)(C(F)(F)F)C(F)(F)F)c1cccnc1	-5.7	i	i	i	100	i
N=c1c2c(n(Cc3ccc([N+](=O)[O-])cc3)c3c1CCC3)CCCC2	i	i	i	i	i	i
CCC1Oc2ccc(C)cc2N(CC(=O)N(Cc2cccnc2)Cc2cccc(F)c2)C1=O (stereo not drawn)	i	i	i	i	100	i
C/C(=C\c1ccccc1)CN1CCN(C(C)C)C(CCO)C1 (stereo not drawn)	i	i	i	i	i	i
COc1ccc(N2CCc3c(C)nc4c(OC)cc(OC)cc4c32)cc1	-4.66	i	i	i	i	i
CCc1nc(C)cn1S(=O)(=O)c1cc(F)ccc1OC	i	i	i	i	i	i
N#Cc1ccccc1OCC(=O)OCC(=O)NC1CCS(=O)(=O)C1 (stereo not drawn)	nt	nt	nt	nt	nt	i
COc1ccc(-c2oc(NC(=O)CCl)c(C#N)c2-c2ccc(OC)cc2)cc1	i	i	i	i	100	i
CCOc1ccc(-n2c(C)cc(/C=C3/C(=N)N4C(=NC3=O)SN=C4S(C)(=O)=O)c2C)cc1	i	i	i	i	i	-6.3
O=C(CCNC(=O)c1ccc([N+](=O)[O-])cc1)NC1CCCCCC1	nt	nt	nt	nt	nt	i
COc1ccc(OCc2cc(C(=O)O)c(C)o2)cc1	i	i	i	i	i	nt
O=C(O)C(Oc1ccc2ccccc2c1)c1ccccc1 (stereo not drawn)	i	i	nt	i	i	i
COc1ccc(NS(=O)(=O)c2cc(NC(=O)CC(C)(C)C)ccc2N2CCCC2)cc1	nt	nt	nt	nt	nt	i
SMILES	Kir21 block	CHT inh	GPR7 antagonist	CHT allo act	ANO1 block	ANO1 activ
CN(C)c1ccc(C(=O)N2CCCC(N3CCN(Cc4ccc5c(c4)OCO5)CC3)C2)cc1 (stereo not drawn)	i	i	i	i	i	i
Cc1ccc(S(=O)(=O)Cc2cc(F)c([N+](=O)[O-])cc2[N+](=O)[O-])cc1	i	-6.4	30	i	i	i
CC(=O)Nc1nc2ccc(S(=O)(=O)N3CCCCC3)cc2s1	i	i	i	i	i	i
CN(CC(=O)Nc1ccccc1Cl)C(=O)COC(=O)c1ccccc1[N+](=O)[O-]	i	i	nt	i	i	i
C#CCN1C=C(C(=O)OCC)C(C)NS1(=O)=O (stereo not drawn)	nt	nt	nt	nt	nt	i
COc1ccccc1CC1CC(=O)N(c2cccc(Cl)c2C)C1=O (stereo not drawn)	i	i	i	i	i	i
CCOc1cc(C(=O)OCC(=O)N(C)c2ccccc2)cc(OCC)c1OCC	i	i	i	i	i	i
CCN(Cc1ccccc1)C1CCN(Cc2ccc(SC)cc2)CC1	-4.6	i	i	i	i	i
COc1cc2ccccc2cc1C(=O)N(CCN(C)C)c1nc2c(F)cc(F)cc2s1	i	i	i	i	25	i
CCN1/C(=C/c2sc(-c3ccccc3C)c[n+]2C)Sc2ccccc21	-7.6	nt	47	nt	nt	i
OC(CNCc1ccc(-c2ccccc2)cc1)c1ccccc1 (stereo not drawn)	i	i	i	i	i	i
